# Laboratory results from PubChem BioAssay (Tox21).
# “And” between values parts separate entries of the source, which are not always exact repeats. Equal entries are not always repeated. Results filed as inconclusive are left out. Where a call stands in place of a potency, no number is given. Some compounds were tested as several samples or in several runs, with calls that do not always agree. The source made the active and inactive calls. Calls come from the whole dose curve; as a rule, active = well fitted cell-killing curve with a large enough effect in the repeat runs; inconclusive = weak or mixed curves, or effect the other way; inactive = flat fitted curve, though single readings scatter.
# Experiment: qHTS RealTime-Glo MT Cell Viability Assay in HEK293 cells - 8 hour (AID 1224887); note: nearly all actives have a fitted effect of over 50% in size; for activity change, negative = cytotoxicity: top concentration of the series differs between compounds
# Conditions: RealTime-Glo luminescence; series mostly up to 76.8 µM; activity change, negative = cytotoxicity: at the top concentration
# Source text: U.S. Tox21 Program National Center for Advancing Translational Sciences [NCATS] NIH Chemical Genomics Center [NCGC] U.S. Environmental Protection Agency [EPA] National Institutes of Environmental Health Sciences [NIEHS] National Toxicology Program [NTP] U.S. Food and Drug Administration [FDA] Tox21 Assay Overview: Measure of cell viability is critical in the cell-base assay. Analysis of cell viability is necessary for the characterization of cell responses to cytotoxic drugs and environmental stress. A RealTime-Glo MT Cell Viability Assay to monitor cell viability in real time of continues cell culture during 40 hours of compound treatment was used to screen Tox21 10K library compounds in Hek293 cells. The RealTime-Glo MT Cell Viability Assay is a nonlytic, homogeneous, bioluminescent method to measure cell viability in real time using a simple, plate-based method. The assay involves adding NanoLuc luciferase and a cell-permeant prosubstrate to cells in culture. Viable cells reduce the proprietary prosubstrate to generate a substrate for NanoLuc luciferase. This substrate diffuses from cells into the surrounding culture medium, where it is rapidly used by the NanoLuc Enzyme to produce a luminescent signal. The signal correlates with the number of viable cells, making the assay well suited for cytotoxicity studies.
# Tox21 Assay Protocol Summary: The mixture of Hek293 cell suspension and reagents were dispensed at 600cells/6 ul/well in 1536-well tissue culture treated black solid bottom plates using a Multidrop dispenser. After the assay plates were incubated at a 37 C/5% CO2 incubator for 5 hours, 23 nL of compounds dissolved in DMSO, positive and negative controls was transferred to the assay plate by a pintool work station. The plates were incubated at 37 C for 40 hours. The luminescence intensity were measured at 0h, 8h, 16h, 24h, 32h and 40h time points using ViewLux plate reader during compound treatment.
# Potency is the fitted concentration of half-maximal effect.
Structure (SMILES),"activity change, negative = cytotoxicity",Potency
c1ccc2cc3ccccc3cc2c1,4.95% (inactive),–
Oc1ccc(C(c2ccc(O)cc2)C(Cl)(Cl)Cl)cc1,-19.3% (inactive),–
CC(=O)OC(C)C,–,inactive
C=C[C@H]1CN2CC[C@H]1C[C@H]2[C@H](O)c1ccnc2ccc(OC)cc12,–,inactive
C=CC(C)(O)CCC=C(C)C (stereo not given),–,inactive
COC(=O)CC(=O)OC,–,inactive
CN1CCOCC1,–,inactive
CC1(C)C(C=C(Cl)Cl)C1C(=O)OCc1cccc(Oc2ccccc2)c1 (stereo not given),-24.8% (inactive),–
IC(I)I,–,inactive
CC(C)=CCO,–,inactive
CC1(C)O[C@@H]2C[C@H]3[C@@H]4C[C@H](F)C5=CC(=O)C=C[C@]5(C)[C@@]4(F)[C@@H](O)C[C@]3(C)[C@]2(C(=O)CO)O1,–,inactive
CC/C(=C(/CC)c1ccc(O)cc1)c1ccc(O)cc1,–,15.4 µM (active)
O=C(O)CCCCCCCCCCCC(=O)O,–,inactive
CN(C)/N=N/c1nc[nH]c1C(N)=O,–,inactive
CCc1cccc2c3c([nH]c12)C(CC)(CC(=O)O)OCC3 (stereo not given),–,inactive
Cc1ccc(/C(=C\CN2CCCC2)c2ccccn2)cc1,–,inactive
Cc1ccc(S(=O)(=O)O)cc1C,–,inactive
CCC(=O)O[C@H]1[C@H](O[C@@H]2[C@@H](C)[C@H](O[C@H]3C[C@@](C)(OC)[C@@H](O)[C@H](C)O3)[C@@H](C)C(=O)O[C@H](CC)[C@@](C)(O)[C@H](O)[C@@H](C)C(=O)[C@H](C)C[C@@]2(C)O)O[C@H](C)C[C@@H]1N(C)C,–,inactive
ClC/C=C/CCl,–,inactive
Cc1ccc(N)c([N+](=O)[O-])c1,–,inactive

Structure (SMILES),"activity change, negative = cytotoxicity",Potency
CN(C)CCCN1c2ccccc2Sc2ccc(Cl)cc21,–,30.9 µM (active)
C=CCNCC=C,–,inactive
[O-]/[N+](=N\O)c1ccccc1,–,inactive
CCCCCCCCCCCCCO,–,inactive
NC[C@H](O)c1ccc(O)c(O)c1,–,inactive
c1ccc2c(c1)ccc1ncccc12,–,inactive
CC(C)(C)c1cccc(C(C)(C)C)c1O,–,47.9 µM (active) and inactive
O=C(O)COCCN1CCN(C(c2ccccc2)c2ccc(Cl)cc2)CC1 (stereo not given),–,inactive
C=CCCCCCCCCCC,–,inactive
CC(C)[C@@H]1CC[C@@H](C)CC1=O,–,inactive
FC(F)(F)C(Cl)Br (stereo not given),–,inactive
C[C@]12CC[C@@H]3c4ccc(O)cc4CC[C@H]3[C@@H]1CC[C@@H]2O,–,inactive
O=C(CCCN1CCC(O)(c2ccc(Cl)cc2)CC1)c1ccc(F)cc1,–,13.8 µM (active) and 9.52 µM (active)
CCCCCC=O,–,inactive
CC(=O)O[C@]1(C(C)=O)CC[C@H]2[C@@H]3C=C(Cl)C4=CC(=O)CC[C@]4(C)[C@H]3CC[C@@]21C,-17.1% [at 35.3 µM] (inactive),–
CC(C)[N+](C)(CCOC(=O)C1c2ccccc2Oc2ccccc21)C(C)C,–,inactive
NCCOCCO,–,inactive
CC(C)(Oc1ccc(Cl)cc1)C(=O)O,–,inactive
C=C[Si](OCCOC)(OCCOC)OCCOC,–,inactive
CN(C)C,–,inactive
